Measured values taken from the supplement of paper PMC11732987, “Enantioselective OTUD7B fragment discovery through chemoproteomics screening and high-throughput optimisation” (Communications Chemistry, 2025).
A number with no mark means an inactive call.

Legend:
Assay in all cases: log2 ratio of Biotin-Ahx-Ub-VS probe labelling (fragment/DMSO); higher = less target engagement (more negative = stronger competition), active = hit call of the paper (q ≤ 0.05, log2 ratio ≤ -1)
Conditions in all cases: compound concentration: 200 uM; treatment time: 3 h
USP19 = molecular target: T1, USP19 (UniProt O94966)
T1 sequence (whole entry): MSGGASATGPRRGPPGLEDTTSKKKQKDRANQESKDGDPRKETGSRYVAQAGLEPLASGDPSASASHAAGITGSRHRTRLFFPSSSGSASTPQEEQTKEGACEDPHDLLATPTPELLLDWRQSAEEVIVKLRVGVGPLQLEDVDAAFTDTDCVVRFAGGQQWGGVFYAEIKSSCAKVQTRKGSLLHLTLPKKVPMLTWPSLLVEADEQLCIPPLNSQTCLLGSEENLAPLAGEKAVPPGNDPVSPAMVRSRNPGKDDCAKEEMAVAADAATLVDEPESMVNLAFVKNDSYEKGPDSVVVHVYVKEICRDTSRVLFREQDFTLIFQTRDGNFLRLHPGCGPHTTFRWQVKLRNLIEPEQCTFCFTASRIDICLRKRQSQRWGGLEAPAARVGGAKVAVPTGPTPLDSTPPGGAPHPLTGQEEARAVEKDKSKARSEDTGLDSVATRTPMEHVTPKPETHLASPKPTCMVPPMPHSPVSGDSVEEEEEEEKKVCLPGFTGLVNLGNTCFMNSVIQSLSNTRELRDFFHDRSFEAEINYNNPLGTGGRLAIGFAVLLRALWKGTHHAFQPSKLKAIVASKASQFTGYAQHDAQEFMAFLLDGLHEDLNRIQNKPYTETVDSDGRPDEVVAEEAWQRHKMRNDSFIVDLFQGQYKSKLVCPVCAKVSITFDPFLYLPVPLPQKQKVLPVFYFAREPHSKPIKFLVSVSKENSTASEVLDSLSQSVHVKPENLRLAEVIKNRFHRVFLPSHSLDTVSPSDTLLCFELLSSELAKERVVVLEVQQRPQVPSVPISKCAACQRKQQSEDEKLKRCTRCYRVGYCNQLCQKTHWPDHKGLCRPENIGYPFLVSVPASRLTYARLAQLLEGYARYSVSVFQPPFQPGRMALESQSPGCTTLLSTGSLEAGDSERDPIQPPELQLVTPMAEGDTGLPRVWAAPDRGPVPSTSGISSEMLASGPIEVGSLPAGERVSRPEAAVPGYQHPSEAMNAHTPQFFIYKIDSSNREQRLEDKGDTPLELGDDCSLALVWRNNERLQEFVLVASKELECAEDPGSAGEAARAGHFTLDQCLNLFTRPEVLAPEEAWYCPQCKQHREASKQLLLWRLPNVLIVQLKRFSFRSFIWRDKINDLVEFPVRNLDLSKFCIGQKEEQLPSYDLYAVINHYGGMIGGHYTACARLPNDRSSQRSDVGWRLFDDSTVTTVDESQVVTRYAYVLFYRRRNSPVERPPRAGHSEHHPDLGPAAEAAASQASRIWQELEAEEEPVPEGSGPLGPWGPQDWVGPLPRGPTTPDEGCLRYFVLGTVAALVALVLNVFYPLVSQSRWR
In short: (§1)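 Labelling with Biotin-Ahx-Ub-VS (0.5 µM final, 1 h) followed a 3 h triplicate treatment of HEK293T lysate (495 µg per sample, Tris/CHAPS/IGEPAL buffer with protease inhibitors) with fragment at 200 µM or vehicle. Labelled DUBs were NeutrAvidin-enriched, digested with LysC and trypsin, and run by diaPASEF LC-MS/MS. The values, average log2 fragment/vehicle ratios by unpaired t-test, come from global-median-normalised Spectronaut label-free quantities. Proteins with ≥2 unique peptides were used.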

USP24 = USP24 (UniProt Q9UPU5)
USP24, sequence (Q9UPU5 whole entry): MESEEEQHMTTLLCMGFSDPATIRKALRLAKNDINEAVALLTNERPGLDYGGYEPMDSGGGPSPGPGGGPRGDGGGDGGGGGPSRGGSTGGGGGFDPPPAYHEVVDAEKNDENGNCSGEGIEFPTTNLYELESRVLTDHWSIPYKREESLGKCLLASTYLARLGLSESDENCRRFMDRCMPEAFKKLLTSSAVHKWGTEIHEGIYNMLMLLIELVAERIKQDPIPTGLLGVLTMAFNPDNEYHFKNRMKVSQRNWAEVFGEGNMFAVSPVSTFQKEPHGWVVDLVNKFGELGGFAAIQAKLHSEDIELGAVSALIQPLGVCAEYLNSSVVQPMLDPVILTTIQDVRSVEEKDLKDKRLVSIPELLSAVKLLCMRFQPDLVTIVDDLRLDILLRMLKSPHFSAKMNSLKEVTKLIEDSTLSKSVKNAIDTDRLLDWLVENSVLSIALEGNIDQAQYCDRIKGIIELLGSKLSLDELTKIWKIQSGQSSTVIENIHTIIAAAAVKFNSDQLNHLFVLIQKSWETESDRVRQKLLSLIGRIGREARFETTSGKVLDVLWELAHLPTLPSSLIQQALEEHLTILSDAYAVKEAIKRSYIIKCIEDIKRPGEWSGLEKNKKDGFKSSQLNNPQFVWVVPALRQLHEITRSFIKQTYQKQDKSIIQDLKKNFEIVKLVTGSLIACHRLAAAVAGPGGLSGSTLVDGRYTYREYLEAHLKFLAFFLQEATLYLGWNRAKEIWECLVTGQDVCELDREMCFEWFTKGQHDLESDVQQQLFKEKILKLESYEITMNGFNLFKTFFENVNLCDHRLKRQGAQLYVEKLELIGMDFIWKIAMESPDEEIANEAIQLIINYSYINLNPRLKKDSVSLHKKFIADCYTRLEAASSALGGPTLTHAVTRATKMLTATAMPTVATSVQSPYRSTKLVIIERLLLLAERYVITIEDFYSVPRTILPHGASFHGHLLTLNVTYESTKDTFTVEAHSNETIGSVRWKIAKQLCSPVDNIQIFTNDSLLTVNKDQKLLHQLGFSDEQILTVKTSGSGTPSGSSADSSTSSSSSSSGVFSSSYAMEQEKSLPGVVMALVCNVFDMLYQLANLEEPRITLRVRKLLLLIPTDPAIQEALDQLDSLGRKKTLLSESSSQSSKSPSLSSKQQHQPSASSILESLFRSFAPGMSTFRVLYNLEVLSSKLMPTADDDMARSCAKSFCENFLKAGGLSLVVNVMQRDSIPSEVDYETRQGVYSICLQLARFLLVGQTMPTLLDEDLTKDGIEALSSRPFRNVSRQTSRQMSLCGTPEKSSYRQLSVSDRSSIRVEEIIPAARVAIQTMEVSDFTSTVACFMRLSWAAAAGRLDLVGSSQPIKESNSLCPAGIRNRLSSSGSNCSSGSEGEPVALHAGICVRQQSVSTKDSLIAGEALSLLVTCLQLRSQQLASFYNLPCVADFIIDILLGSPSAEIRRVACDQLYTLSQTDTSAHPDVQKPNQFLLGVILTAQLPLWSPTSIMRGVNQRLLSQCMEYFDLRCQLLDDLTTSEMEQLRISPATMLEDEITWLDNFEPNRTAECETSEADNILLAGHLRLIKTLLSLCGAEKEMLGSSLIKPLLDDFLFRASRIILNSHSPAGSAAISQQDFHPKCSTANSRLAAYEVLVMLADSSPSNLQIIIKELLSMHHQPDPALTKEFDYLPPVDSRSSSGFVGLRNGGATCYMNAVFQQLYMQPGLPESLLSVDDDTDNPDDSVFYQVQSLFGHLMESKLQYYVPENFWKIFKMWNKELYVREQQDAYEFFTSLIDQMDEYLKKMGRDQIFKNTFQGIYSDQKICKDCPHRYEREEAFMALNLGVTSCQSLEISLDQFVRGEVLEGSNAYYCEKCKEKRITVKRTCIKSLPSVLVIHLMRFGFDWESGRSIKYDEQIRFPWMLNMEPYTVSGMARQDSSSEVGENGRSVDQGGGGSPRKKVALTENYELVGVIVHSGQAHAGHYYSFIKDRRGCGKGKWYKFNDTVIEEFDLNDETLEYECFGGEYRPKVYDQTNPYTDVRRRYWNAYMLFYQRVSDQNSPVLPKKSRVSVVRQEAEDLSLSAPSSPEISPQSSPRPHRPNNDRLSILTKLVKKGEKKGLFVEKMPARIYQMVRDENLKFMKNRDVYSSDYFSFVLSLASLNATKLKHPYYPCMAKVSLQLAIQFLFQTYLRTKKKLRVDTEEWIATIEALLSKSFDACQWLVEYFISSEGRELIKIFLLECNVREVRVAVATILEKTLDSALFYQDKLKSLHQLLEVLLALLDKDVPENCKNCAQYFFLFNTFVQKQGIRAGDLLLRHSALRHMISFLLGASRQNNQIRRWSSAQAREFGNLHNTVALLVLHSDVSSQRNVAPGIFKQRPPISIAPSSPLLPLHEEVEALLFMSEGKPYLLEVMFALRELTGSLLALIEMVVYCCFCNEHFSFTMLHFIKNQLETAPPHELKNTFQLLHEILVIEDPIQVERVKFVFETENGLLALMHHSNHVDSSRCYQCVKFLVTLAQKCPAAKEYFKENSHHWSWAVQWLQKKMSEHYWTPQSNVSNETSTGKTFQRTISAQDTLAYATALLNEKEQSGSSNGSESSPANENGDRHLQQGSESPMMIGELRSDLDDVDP
In short: as §1

USP25 = molecular target: T2, USP25 (UniProt Q9UHP3)
T2 sequence (whole entry): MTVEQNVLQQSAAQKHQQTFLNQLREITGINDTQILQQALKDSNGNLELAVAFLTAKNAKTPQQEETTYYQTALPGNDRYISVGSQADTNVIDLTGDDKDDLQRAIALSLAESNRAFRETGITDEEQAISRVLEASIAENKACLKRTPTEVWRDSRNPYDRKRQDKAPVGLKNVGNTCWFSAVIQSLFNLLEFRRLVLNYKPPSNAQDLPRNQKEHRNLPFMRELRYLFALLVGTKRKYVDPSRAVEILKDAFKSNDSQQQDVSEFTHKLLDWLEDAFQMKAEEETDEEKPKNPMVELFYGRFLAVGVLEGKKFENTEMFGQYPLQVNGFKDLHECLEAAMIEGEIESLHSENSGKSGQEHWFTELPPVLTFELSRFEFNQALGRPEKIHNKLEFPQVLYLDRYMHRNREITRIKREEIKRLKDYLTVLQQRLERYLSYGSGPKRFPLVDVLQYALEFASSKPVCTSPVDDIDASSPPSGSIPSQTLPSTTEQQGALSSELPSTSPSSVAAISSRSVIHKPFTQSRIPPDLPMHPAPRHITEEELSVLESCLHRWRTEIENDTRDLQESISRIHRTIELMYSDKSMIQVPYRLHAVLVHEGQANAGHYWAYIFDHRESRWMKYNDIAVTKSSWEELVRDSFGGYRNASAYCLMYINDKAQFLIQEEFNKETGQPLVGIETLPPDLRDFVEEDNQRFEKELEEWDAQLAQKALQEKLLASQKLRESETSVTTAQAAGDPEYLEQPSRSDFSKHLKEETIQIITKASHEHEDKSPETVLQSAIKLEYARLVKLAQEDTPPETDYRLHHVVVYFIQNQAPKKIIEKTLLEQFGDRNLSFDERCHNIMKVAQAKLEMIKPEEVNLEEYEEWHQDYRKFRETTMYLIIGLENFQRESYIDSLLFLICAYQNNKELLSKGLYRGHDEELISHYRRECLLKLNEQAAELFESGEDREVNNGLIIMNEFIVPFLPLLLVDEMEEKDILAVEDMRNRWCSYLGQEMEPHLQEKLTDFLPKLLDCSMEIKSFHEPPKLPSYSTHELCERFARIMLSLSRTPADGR
In short: as §1

USP28 = molecular target: T3, USP28 (UniProt Q96RU2)
T3 sequence (whole entry): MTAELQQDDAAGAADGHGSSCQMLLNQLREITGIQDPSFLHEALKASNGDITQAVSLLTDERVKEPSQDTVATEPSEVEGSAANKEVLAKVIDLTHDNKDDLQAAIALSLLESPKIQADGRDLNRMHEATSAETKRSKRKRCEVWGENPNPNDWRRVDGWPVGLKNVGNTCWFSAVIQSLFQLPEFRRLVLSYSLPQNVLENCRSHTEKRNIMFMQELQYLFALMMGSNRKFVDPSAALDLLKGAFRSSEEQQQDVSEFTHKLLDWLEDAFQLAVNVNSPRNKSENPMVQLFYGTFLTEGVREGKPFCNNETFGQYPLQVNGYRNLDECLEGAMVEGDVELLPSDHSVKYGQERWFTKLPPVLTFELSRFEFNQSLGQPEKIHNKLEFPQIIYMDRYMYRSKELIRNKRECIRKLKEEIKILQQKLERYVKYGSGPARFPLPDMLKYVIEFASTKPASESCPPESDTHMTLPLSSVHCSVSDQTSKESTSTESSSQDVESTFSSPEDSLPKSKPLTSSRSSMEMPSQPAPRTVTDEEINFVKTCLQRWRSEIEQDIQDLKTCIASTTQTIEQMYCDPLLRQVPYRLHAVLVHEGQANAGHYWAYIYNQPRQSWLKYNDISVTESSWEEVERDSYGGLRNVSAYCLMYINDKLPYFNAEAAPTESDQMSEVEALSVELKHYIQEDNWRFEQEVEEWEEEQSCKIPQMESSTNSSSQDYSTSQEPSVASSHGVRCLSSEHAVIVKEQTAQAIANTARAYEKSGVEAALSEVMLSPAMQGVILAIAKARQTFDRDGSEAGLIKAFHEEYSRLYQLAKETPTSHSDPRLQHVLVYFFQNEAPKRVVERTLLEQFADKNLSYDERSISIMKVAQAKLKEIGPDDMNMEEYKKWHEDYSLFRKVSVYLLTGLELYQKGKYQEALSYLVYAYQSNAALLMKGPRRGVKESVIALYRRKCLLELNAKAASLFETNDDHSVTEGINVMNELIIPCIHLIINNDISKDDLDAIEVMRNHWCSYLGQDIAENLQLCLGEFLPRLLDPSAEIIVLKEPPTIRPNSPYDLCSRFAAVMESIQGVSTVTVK
In short: as §1

SMILES: CC(=O)Nc1ccc(NC(=O)CCl)cc1
- log2 ratio of Biotin-Ahx-Ub-VS probe labelling (USP19): -0.179
- log2 ratio of Biotin-Ahx-Ub-VS probe labelling (USP24): -0.314
- log2 ratio of Biotin-Ahx-Ub-VS probe labelling (USP25): -1.33 (active)
- log2 ratio of Biotin-Ahx-Ub-VS probe labelling (USP28): -0.938
